# In paper PMC4552634, “A New Set of Chemical Starting Points with Plasmodium falciparum Transmission-Blocking Potential for Antimalarial Drug Discovery” (PLoS ONE, 2015):
# About 3,200 (25%) of roughly 13,000 compounds showed an effect of 50% or more. The list shows a part of the results.
# Test system: P. falciparum stage V gametocytes
# Design: BacTiter-Glo ATP luminescence viability of purified stage V gametocytes in 384-well plates, per cent inhibition versus DMSO
# Conditions: 48 h, 5 µM; inhibitor
row,SMILES,% Inhibition [%]
1,O=c1cc(NCCCN(Cc2cc3c(Cl)cc(Cl)cc3[nH]2)Cc2cc3c(Cl)cc(Cl)cc3[nH]2)[nH]c2ccccc12 [TCMDC-139849],1.838
2,CCCCCCNC(=O)C(N)CCCC(N)C(=O)NCCCCCC (stereo not drawn) [TCMDC-131401],16.24
3,CC(C)CCNC(=O)C1Cc2c([nH]c3ccc(Br)cc23)C2(CCN(Cc3ccccc3)CC2)N1 (stereo not drawn) [TCMDC-141178],102.8
4,CO[C@H](C)[C@H](NC(=O)[C@H](CC(C)C)[C@H](CCC(F)(F)F)N(O)C=O)C(=O)Nc1nccs1 [TCMDC-138190],15.4
5,N#Cc1ccc(N(CCOc2ccc3c(c2)CCC(=O)N3)Cc2ccccc2C(F)(F)F)cc1C(F)(F)F [TCMDC-132801],23.33
6,CS(=O)(=O)c1ccc(CCNCc2ccc(-c3ccc(CNC4CCN(Cc5ccccc5)CC4)cc3)nc2)cc1 [TCMDC-141614],33.12
7,CCN(CC)CCN(Cc1ccc(-c2ccc(C(F)(F)F)s2)cc1)C(=O)Cn1c(CCc2cccc(F)c2F)nc(=O)c2ccccc21 [TCMDC-141262],57
8,COc1ccccc1C(C)NCC(=O)Nc1ccccc1Sc1ccccc1 (stereo not drawn) [TCMDC-124877],-2.069
9,COc1ccc(CNC2CCN(C)CC2)cc1-c1ccc(S(=O)(=O)NCc2ccccc2)c(C)c1 [TCMDC-132480],85.24
10,O=S(=O)(NCCN1CCCC1)c1ccc(-c2ccc(CNCc3ccsc3)cc2)cc1 [TCMDC-132281],102.2
11,CCCN(CC(=O)NCCc1ccccc1)c1ccc(C#N)c2ccccc12 [TCMDC-135545],-10.84
12,O=C(/C=C/c1cccs1)NCC(NCCCNc1cc(=O)c2ccccc2[nH]1)c1cc(Br)cc(Br)c1 (stereo not drawn) [TCMDC-140318],-18.64
13,CCNCCCC(C)Nc1ccnc2cc(Cl)ccc12 (stereo not drawn) [TCMDC-125876],27.58
14,CCCCSc1nc2c(c(=O)n1Cc1ccco1)C1(CCCCC1)Cc1ccccc1-2 [TCMDC-123896],-14.5
15,CC(=O)c1c[nH]c(C(=O)Nc2ccc(-c3cn4ccccc4n3)cc2)c1 [TCMDC-124599],36.18
16,Clc1ccc(Nc2nc3ccc(Cl)cc3nc2Nc2ccc(Cl)cc2)cc1 [TCMDC-137772],143.7
17,Cc1[nH]c(C)c(-c2ccc(-c3ccc(Cl)cc3)nc2)c(=O)c1Br [TCMDC-136159],67.06
18,COc1cc(NC(=O)/C=C/c2cccc3cc[nH]c23)ccc1OCCN(C(C)C)C(C)C [TCMDC-139962],14.04
19,CC(=O)Nc1cccc(CN(Cc2ccc(-c3ccc(CNCc4cccnc4)cn3)cc2)C(=O)Cc2cccnc2)c1 [TCMDC-141604],-7.365
20,O=C(/C=C/c1ccc(Cl)c(Cl)c1)NCCCCCN1CCN(C(=O)Nc2cccc(F)c2)CC1 [TCMDC-135731],4.224
21,CCC1CN2CCc3c([nH]c4ccc(OC)cc34)C2CC1CC1NCCc2cc(OC)c(OC)cc21 (stereo not drawn) [TCMDC-142010],-39.55
22,O=c1cc(NCCCNCc2cc(Br)ccc2F)[nH]c2ccccc12 [TCMDC-139424],-33.84
23,Clc1cc(Cl)cc(Nc2ccnc(Nc3cc(Cl)cc(Cl)c3)n2)c1 [TCMDC-134277],-19.19
24,CC(C)N1CCC(N(Cc2ccc(-c3ccc(C(F)(F)F)cc3)cc2)C(=O)CCCn2c(CCc3cccc(F)c3F)nc(=O)c3ccccc32)CC1 [TCMDC-141316],88.07

row,SMILES,% Inhibition [%]
1,Clc1cccc(Cl)c1CCNCC1CCN(CC2CCCCC2)CC1 [TCMDC-141346],-12.07
2,O=C(c1cc(OC(F)(F)F)ccc1O)N1CCN(c2ccccc2)CC1 [TCMDC-141127],10.35
3,O=C(Nc1ccc(Br)cc1)N(CCN1CCOCC1)CC(O)COCc1ccc(Cl)c(Cl)c1 (stereo not drawn) [TCMDC-141490],5.181
4,CCN(CC)CCN(Cc1ccc(-c2ccc(C(F)(F)F)cc2)cc1)C(=O)c1ccc(-c2ccc(NC(=O)OC)cc2C)cc1 [TCMDC-141558],93.92
5,FC(F)(F)c1cccc2c(NN=Cc3ccccc3)ccnc12 [TCMDC-142025],48.45
6,NCc1ccc(CNCc2cccc(-c3cccc(-c4nc5ccc(F)cc5[nH]4)c3)c2)cc1 [TCMDC-132816],98.03
7,CNC(=O)C1Cc2c([nH]c3ccc(Br)cc23)C2(CCN(CCc3ccccc3)CC2)N1 (stereo not drawn) [TCMDC-141185],-21.04
8,CN(C)c1ccc(-c2ccc(C(=O)NC3CCN(Cc4ccccc4)CC3)s2)cc1 [TCMDC-134367],44.5
9,O=C(NCCCCCN1CCC(c2c[nH]c3ccccc23)CC1)Nc1ccc(Cl)c(Cl)c1 [TCMDC-139117],79.3
10,Oc1c(C(Nc2ccccn2)c2ccc(Cl)cc2Cl)ccc2cccnc12 (stereo not drawn) [TCMDC-125559],98.53
11,CC(Oc1ccc(NC(=O)c2cccs2)cc1)C(=O)c1ccc(Cl)cc1 (stereo not drawn) [TCMDC-125438],17.92
12,COc1ccc(-c2ccc(NC(=O)c3ccc(Cl)cc3)cc2)cc1CN1CCC(O)CC1 [TCMDC-133337],0.3946
13,O=C(NCC1CCC(C(=O)O)CC1)c1ccc(/C=C/C(=O)N2CCc3ccccc3C2c2ccc3c(c2)OCO3)cc1 (stereo not drawn) [TCMDC-138267],-9.047
14,CC(C)CCN=C(N)c1ccc(OCCCCCOc2ccc(C(N)=NCCC(C)C)cc2)cc1 [TCMDC-137618],62.8
15,COc1ccc2ncn(-c3ccc(C(N)=O)c(OCc4ccccc4C(F)(F)F)c3)c2c1 [TCMDC-134428],48.51
16,CN1CCC(N2CCN(Cc3ccc(-c4cccc(-c5nc6ccccc6[nH]5)c4)cc3)CC2)CC1 [TCMDC-133881],56.17
17,O=C(O)C(F)(F)F.OCC1CCN(Cc2ccc(-c3ccc(-c4nc5cc(F)ccc5[nH]4)cc3)cc2)CC1 [TCMDC-133125],29.73
18,Cc1c(CNCCCNc2nc3ccncc3[nH]2)sc(Br)c1Br [TCMDC-140512],32.17
19,Cc1cccc2[nH]c(-c3cccc(-c4ccc(NC(=O)C(C)C(=O)NC(C)C)cc4)c3)nc12 (stereo not drawn) [TCMDC-132149],-14.66
20,Cc1ccc(CNC(=O)[C@H](CCCN)Nc2nc(NCC3CCCCC3)ncc2C)cc1 [TCMDC-134754],82.69
21,CC[C@H]1CN2CC[C@H]1C[C@H]2[C@H](O)c1cc(-c2cccc(C)c2)nc2ccc(OC)cc12 [TCMDC-141191],44.26
22,CS(=O)(=O)CCNCc1ccc(-c2ccc3ncnc(Nc4ccc(OCc5ccccc5)c(Cl)c4)c3c2)o1 [TCMDC-138467],19.81
23,Cc1cccc2nc(-c3ccc(-c4ccc(CN5CCCCC5)cc4)s3)[nH]c12.O=C(O)C(F)(F)F [TCMDC-133902],-19.5
24,N#Cc1ccc2c(c1)CCN(CCC1CCC(NC(=O)/C=C/c3c[nH]c4ccc(F)cc34)CC1)CC2 (stereo not drawn) [TCMDC-139667],-9.203
